Experimental data taken from PubChem BioAssay (EPA / NIEHS).
Results filed as inconclusive are left out. Active and inactive are the calls of the source. How the source made its calls, unless noted: active means hit-call score of the fitted dose curve at least 0.9, where 1 is the maximum; inactive means score below 0.9.

Tests used:
[1] = read-out: Nuclear factor erythroid 2-related factor 2 (Homo sapiens) (UniProt Q16236); assay: LTEA_HepaRG_NFE2L2: Life Technologies and Expression Analysis (LTEA) Assay for Nuclear factor erythroid 2-related factor 2 (NFE2L2) Transcription Factor using HepaRG (AID 2283527); settings: mRNA level, 48 h; actives raise or lower the signal
Summary of the method: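 NFE2L2 transcript level was read by qRT-PCR (housekeeping ACTB/GAPDH/POLR2A normalisation) after 48 h chemical treatment of HepaRG in serum-free induction medium. Duplicate 8-point half-log curves, top 100 uM, 0.5% DMSO vehicle; up- or down-regulation fitted against vehicle.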

[2] = read-out: succinate dehydrogenase complex iron sulfur subunit B (SDHB), SDHB (gene 6390); assay: LTEA_HepaRG_SDHB: Life Technologies and Expression Analysis (LTEA) Assay for succinate dehydrogenase complex iron sulfur subunit B (SDHB) using HepaRG (AID 2283528); settings: mRNA level, 48 h; actives raise or lower the signal
Summary of the method: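 HepaRG, 48 h exposure, 8-pt half-log series from 100 uM in 0.5% DMSO, duplicates. Readout: SDHB mRNA by Fluidigm qRT-PCR vs housekeeping genes; bidirectional fit relative to DMSO.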

[3] = read-out: Signal transducer and activator of transcription 3 (Homo sapiens) (UniProt P40763); assay: LTEA_HepaRG_STAT3: Life Technologies and Expression Analysis (LTEA) Assay for Signal transducer and activator of transcription (STAT3) using HepaRG (AID 2283529); settings: mRNA level, 48 h; actives raise or lower the signal
Summary of the method: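 STAT3 transcript quantified by qRT-PCR against three housekeeping genes (ACTB, GAPDH, POLR2A), fitted both directions relative to DMSO. HepaRG cultures exposed 48 h to eight half-log concentrations, top 100 uM, 0.5% DMSO, serum-free induction medium.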

[4] = read-out: solute carrier (SLCO1B1), SLCO1B1 (gene 10599); assay: LTEA_HepaRG_SLCO1B1: Life Technologies and Expression Analysis (LTEA) Assay for solute carrier (SLCO1B1) using HepaRG (AID 2283530); settings: mRNA level, 48 h; actives raise or lower the signal
Summary of the method: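 HepaRG, serum-free induction medium, 48 h dosing, 8-pt half-log from 100 uM, 0.5% DMSO vehicle, duplicates. Readout: SLCO1B1 mRNA, qRT-PCR, ACTB/GAPDH/POLR2A normalization; up or down fit vs DMSO.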

[5] = read-out: sulfotransferase 2A1 (SULT2A1), SULT2A1 (gene 6822); assay: LTEA_HepaRG_SULT2A1: Life Technologies and Expression Analysis (LTEA) Assay for sulfotransferase 2A1 (SULT2A1) using HepaRG (AID 2283531); settings: mRNA level, 48 h; actives raise or lower the signal
Summary of the method: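 Transcript levels of SULT2A1, quantified by qRT-PCR and normalized to three housekeeping genes, serve as the readout. Human HepaRG cultures receive test chemicals for 48 h at up to 100 uM in half-log steps, with 0.5% DMSO vehicle.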

[6] = read-out: Transforming Growth Factor (TGFA), TGFA (gene 7039); assay: LTEA_HepaRG_TGFA: Life Technologies and Expression Analysis (LTEA) Assay for Transforming Growth Factor (TGFA) using HepaRG (AID 2283532); settings: mRNA level, 48 h; actives raise or lower the signal
Summary of the method: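 TGFA transcript quantified by qRT-PCR (Fluidigm arrays) against three housekeeping genes, after 48 hours chemical treatment of HepaRG cells. Top concentration 100 uM with half-log dilutions, 8 points, duplicates, 0.5% DMSO.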

[7] = read-out: Transforming Growth Factor (TGFB1), TGFB1 (gene 7040); assay: LTEA_HepaRG_TGFB1: Life Technologies and Expression Analysis (LTEA) Assay for Transforming Growth Factor (TGFB1) Transporter using HepaRG (AID 2283533); settings: mRNA level, 48 h; actives raise or lower the signal
Summary of the method: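 HepaRG, 48 h post-plating, switched to serum-free induction medium; chemicals 100 uM top, half-log, 8 pts, 0.5% DMSO, dup; 48 h exposure; RNA → Fluidigm TaqMan qRT-PCR; norm ACTB/GAPDH/POLR2A; bidirectional fit vs DMSO.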

TIMP1, TIMP1 (gene 7076) = assay: LTEA_HepaRG_TIMP1: Life Technologies and Expression Analysis (LTEA) Assay for TIMP1 using HepaRG (AID 2283534); settings: mRNA level, 48 h; actives raise or lower the signal
Summary of the method: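 Readout is TIMP1 mRNA level measured by qRT-PCR and normalized to three housekeeping genes. Human HepaRG cells were treated for 48 h in duplicate at eight concentrations up to 100 uM (0.5% DMSO); gain or loss fitted against DMSO.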

[8] = read-out: Tumor necrosis factor receptor 1 (TNFRSF1A), TNFRSF1A (gene 7132); assay: LTEA_HepaRG_TNFRSF1A: Life Technologies and Expression Analysis (LTEA) Assay for Tumor necrosis factor receptor 1 (TNFRSF1A) using HepaRG (AID 2283535); settings: mRNA level, 48 h; actives raise or lower the signal
Summary of the method: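 Read-out is TNFRSF1A transcript level by TaqMan qRT-PCR, normalized to three housekeeping genes, scored as gain or loss of signal versus 0.5% DMSO. Human HepaRG cells received test chemicals for 48 h at up to 100 uM (half-log series).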

[9] = read-out: Thyroid Hormone Responsive (THRSP), THRSP (gene 7069); assay: LTEA_HepaRG_THRSP: Life Technologies and Expression Analysis (LTEA) Assay for Thyroid Hormone Responsive (THRSP) using HepaRG (AID 2283536); settings: mRNA level, 48 h; actives raise or lower the signal
Summary of the method: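 THRSP transcript quantified by Fluidigm qRT-PCR against three housekeeping genes after 48 h chemical exposure of HepaRG cells in serum-free induction medium; eight-point half-log series, top 100 uM, 0.5% DMSO vehicle, duplicate wells.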

[10] = read-out: Cellular tumor antigen p53 (Homo sapiens) (UniProt P04637); assay: LTEA_HepaRG_TP53: Life Technologies and Expression Analysis (LTEA) Assay for Tumor Protein P53 (TP53) using HepaRG (AID 2283537); settings: mRNA level, 48 h; actives raise or lower the signal
Summary of the method: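 HepaRG, 48 h exposure, top 100 uM, half-log 8-point, 0.5% DMSO vehicle, duplicates. Read: TP53 mRNA by TaqMan qRT-PCR, normalised to ACTB/GAPDH/POLR2A; bidirectional fit vs DMSO.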

[11] = read-out: UDP glucuronosyltransferase (UGT1A1), UGT1A1 (gene 54658); assay: LTEA_HepaRG_UGT1A1: Life Technologies and Expression Analysis (LTEA) Assay for UDP glucuronosyltransferase (UGT1A1) using HepaRG (AID 2283538); settings: mRNA level, 48 h; actives raise or lower the signal
Summary of the method: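 HepaRG, 48 h chemical exposure (top 100 uM, half-log 8-pt, 0.5% DMSO vehicle), duplicate wells; qRT-PCR (TaqMan, Fluidigm array) for UGT1A1 mRNA, housekeeping-normalized; bidirectional curve fit vs DMSO baseline.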

[12] = read-out: UDP glucuronosyltransferase (UGT1A6), UGT1A6 (gene 54578); assay: LTEA_HepaRG_UGT1A6: Life Technologies and Expression Analysis (LTEA) Assay for UDP glucuronosyltransferase (UGT1A6) using HepaRG (AID 2283539); settings: mRNA level, 48 h; actives raise or lower the signal
Summary of the method: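 HepaRG, 48 h post-plating switch to serum-free induction medium; chemical 48 h, 100 uM top, half-log x8, duplicate, 0.5% DMSO. Phenobarbital 1mM induction control. UGT1A6 mRNA by TaqMan qRT-PCR; gain/loss fit vs DMSO.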

[13] = read-out: X-box binding protein 1 (XBP1), XBP1 (gene 7494); assay: LTEA_HepaRG_XBP1: Life Technologies and Expression Analysis (LTEA) Assay for X-box binding protein 1 (XBP1) using HepaRG (AID 2283540); settings: mRNA level, 48 h; actives raise or lower the signal
Summary of the method: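 Transcript levels of XBP1, measured by qRT-PCR and normalised to three housekeeping genes, were fitted bidirectionally relative to 0.5% DMSO controls. Human HepaRG cells received eight-point half-log dilutions from 100 uM for 48 h.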

[14] = LTEA_HepaRG_LDH_cytotoxicity: Cytotoxicity Assessment in the Life Technologies and Expression Analysis (LTEA) Assay (AID 2283563; active means hit-call score of the fitted dose curve at least 0.9, where 1 is the maximum;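 on AC50: LDH activity released into spent culture medium as a marker of cell death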)
Summary of the method: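 Cells were thawed and plated for 48 h. Medium was then replaced with serum-free induction medium. Chemicals (8 half-log points, maximum 100 uM, 0.5% DMSO) were added in duplicate for 48 h, after which spent medium was assayed for LDH.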

[15] = ATG_XTT_Cytotoxicity: Cytotoxicity Assessment in the Attagene TRANS-FACTORIAL HepG2 Assay (AID 2283584; active means hit-call score of the fitted dose curve at least 0.9, where 1 is the maximum)
Summary of the method: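 Cells: human HepG2, transiently transfected with MRTU reporter constructs. Exposure 24 h. Readout: XTT, cell number. Baseline/neg ctrl DMSO; loss-of-signal scored.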

[16] = TOX21_p53_BLA_p2_viability: Viability Assessment in the Tox21 HCT-116 p53 Agonism Beta-lactamase Assay, Phase 2 (AID 2283591; active means hit-call score of the fitted dose curve at least 0.9, where 1 is the maximum;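 further: compound exposure lasted 16 h at 37 °C; actives lower the ATP signal meaning cytotoxicity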)
Summary of the method: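 Cytotoxicity readout: CellTiter-Glo ATP luminescence, 30 min at room temperature, after the beta-lactamase read. Cells were HCT116 exposed 16 h at 37C to compounds pin-transferred at 217-fold dilution from DMSO stocks.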

[17] = target: Cellular tumor antigen p53 (Homo sapiens) (UniProt P04637); assay: TOX21_p53_BLA_p2_ratio: Tox21 HCT-116 p53 Agonism Beta-lactamase Assay, Ratio, Phase 2 (AID 2283592; active means hit-call score of the fitted dose curve at least 0.9, where 1 is the maximum)
Cellular tumor antigen p53 (Homo sapiens), sequence (P04637 whole entry, looked up): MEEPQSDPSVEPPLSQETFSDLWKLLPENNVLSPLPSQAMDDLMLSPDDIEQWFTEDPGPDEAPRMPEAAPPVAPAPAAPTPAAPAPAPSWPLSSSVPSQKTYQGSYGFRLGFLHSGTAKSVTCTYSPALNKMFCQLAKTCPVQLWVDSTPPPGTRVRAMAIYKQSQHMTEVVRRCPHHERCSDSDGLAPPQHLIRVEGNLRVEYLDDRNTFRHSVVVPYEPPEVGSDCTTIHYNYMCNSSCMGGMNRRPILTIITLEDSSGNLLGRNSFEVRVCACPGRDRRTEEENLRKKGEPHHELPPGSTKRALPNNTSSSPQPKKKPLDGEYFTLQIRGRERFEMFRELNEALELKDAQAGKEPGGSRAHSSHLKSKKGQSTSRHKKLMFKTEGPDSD
Summary of the method: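 Plated HCT116 p53-bla cells (4000/well) received compound after 5 h, then 16 h at 37C/5% CO2. CCF4-AM added, 2 h RT. Ratio of 460 to 530 nm emission taken as the p53 reporter signal.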

[18] = TOX21_p53_BLA_p3_viability: Viability Assessment in the Tox21 HCT-116 p53 Agonism Beta-lactamase Assay, Phase 3 (AID 2283593; active means hit-call score of the fitted dose curve at least 0.9, where 1 is the maximum;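 further: cells exposed to compound for 16 h before reading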)
Summary of the method: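 Cellular ATP was quantified by CellTiter-Glo luminescence, read after 30 min at room temperature. Beforehand, HCT116 cells (4000/well) received compound 5 h post-seeding, 217-fold diluted from DMSO, then incubated 16 h at 37C.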

[19] = target: Cellular tumor antigen p53 (Homo sapiens) (UniProt P04637); assay: TOX21_p53_BLA_p3_ratio: Tox21 HCT-116 p53 Agonism Beta-lactamase Assay, Ratio, Phase 3 (AID 2283596; active means hit-call score of the fitted dose curve at least 0.9, where 1 is the maximum)
Summary of the method: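 Cells were seeded at 4000/well, rested 5 h at 37C, then dosed with DMSO compound solutions (217-fold dilution) for 16 h. CCF4-AM substrate was loaded for 2 h at room temperature, and the 460/530 nm emission ratio was fitted for gain of signal versus DMSO.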

Measured: AC50

Nuclear factor erythroid 2-related factor 2 (Homo sapiens), sequence (Q16236 whole entry, looked up): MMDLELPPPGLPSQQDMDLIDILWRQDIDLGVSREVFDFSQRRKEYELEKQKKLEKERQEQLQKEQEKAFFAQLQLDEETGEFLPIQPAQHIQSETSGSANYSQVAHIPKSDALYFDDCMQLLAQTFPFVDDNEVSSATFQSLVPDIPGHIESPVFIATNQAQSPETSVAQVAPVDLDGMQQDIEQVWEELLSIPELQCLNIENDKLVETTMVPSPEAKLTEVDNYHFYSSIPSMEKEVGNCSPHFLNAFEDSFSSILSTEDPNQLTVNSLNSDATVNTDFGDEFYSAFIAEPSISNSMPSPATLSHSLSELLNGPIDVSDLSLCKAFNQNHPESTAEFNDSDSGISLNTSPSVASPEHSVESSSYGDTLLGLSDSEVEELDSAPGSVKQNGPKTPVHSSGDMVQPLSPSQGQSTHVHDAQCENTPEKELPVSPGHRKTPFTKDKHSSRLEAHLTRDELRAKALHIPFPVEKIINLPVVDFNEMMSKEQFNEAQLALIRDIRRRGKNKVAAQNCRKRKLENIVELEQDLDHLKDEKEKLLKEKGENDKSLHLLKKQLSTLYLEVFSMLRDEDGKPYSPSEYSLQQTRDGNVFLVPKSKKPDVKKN
Signal transducer and activator of transcription 3 (Homo sapiens), sequence (P40763 whole entry, looked up): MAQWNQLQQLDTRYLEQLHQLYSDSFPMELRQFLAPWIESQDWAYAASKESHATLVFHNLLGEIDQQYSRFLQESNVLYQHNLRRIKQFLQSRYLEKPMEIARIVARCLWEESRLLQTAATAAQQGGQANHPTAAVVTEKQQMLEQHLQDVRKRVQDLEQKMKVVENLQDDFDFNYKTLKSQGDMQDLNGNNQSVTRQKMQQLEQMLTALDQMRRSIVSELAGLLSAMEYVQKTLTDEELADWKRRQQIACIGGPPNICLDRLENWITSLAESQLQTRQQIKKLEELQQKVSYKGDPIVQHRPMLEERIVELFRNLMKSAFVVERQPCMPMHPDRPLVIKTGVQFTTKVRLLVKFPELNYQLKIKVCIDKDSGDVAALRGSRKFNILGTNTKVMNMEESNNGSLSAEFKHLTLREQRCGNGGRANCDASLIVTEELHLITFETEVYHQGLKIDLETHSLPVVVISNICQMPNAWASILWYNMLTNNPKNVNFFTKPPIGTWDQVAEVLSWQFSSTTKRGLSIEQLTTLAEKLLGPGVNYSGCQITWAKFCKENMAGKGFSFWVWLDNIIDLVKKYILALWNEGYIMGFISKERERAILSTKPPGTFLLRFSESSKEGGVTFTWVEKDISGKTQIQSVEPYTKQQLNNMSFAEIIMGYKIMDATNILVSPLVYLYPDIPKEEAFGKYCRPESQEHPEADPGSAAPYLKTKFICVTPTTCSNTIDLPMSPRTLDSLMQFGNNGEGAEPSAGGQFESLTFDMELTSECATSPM

CC(=O)C(C)=CC1C(C)=CCCC1(C)C (centres undefined)
inactive: all assays above

OC[C@@H](O)[C@@H](O)[C@H](O)[C@H](O)CO
not listed: [12]
inactive: all other assays above

CN1CCN(Cc2cc(-c3ccc4[nH]c(=O)oc4c3)co2)[C@@H](c2ccc(F)cc2)C1
active: [7] 62 µM
not listed: [15] | [19]
inactive: all other assays above

COCCOCCOC
active: [1] 9.92 µM | [2] 10.9 µM | [6] 1.21 µM | [10] 0.59 µM | [11] 3.2 µM | [13] 1.16 µM
not listed: [12] | [18]
inactive: all other assays above

NCCO
not listed: [15] | [16] | [18]
inactive: all other assays above

Cc1ccccc1Cl
inactive: all assays above

COc1ccc2c(c1)c(CC(=O)O)c(C)n2C(=O)c1ccc(Cl)cc1
inactive: all assays above

Cc1ccc(C(C)C)c(O)c1
active: [16] 66 µM
not listed: [12]
inactive: all other assays above

CCCCCCCC=O
not listed: [12]
inactive: all other assays above

CCc1c(C(=O)NN2CCCCC2)nn(-c2ccc(Cl)cc2Cl)c1-c1ccc(Br)cc1
active: [1] 72.4 µM | [4] 36.9 µM | [5] 37.4 µM | [6] 55.3 µM | [7] 13.2 µM | TIMP1, TIMP1 (gene 7076) 86.5 µM | [10] 29.8 µM | [11] 58.1 µM | [12] 73.6 µM | [13] 74.9 µM | [14] 61.6 µM | [16] 5.6 µM | [18] 9.14 µM
inactive: [2] | [3] | [8] | [9] | [17] | [19]

CCCCCCC(=O)OCC
not listed: [12] | [16] | [18]
inactive: all other assays above

CCNc1cccc(C)c1
not listed: [12]
inactive: all other assays above

CCCCCCCCCCCCCCCCCC(=O)O
not listed: [16] | [17] | [18] | [19]
inactive: all other assays above

Cc1nc(-c2ccc3c(c2)CCN(CCC2CCC(NC(=O)/C=C/c4ccc(F)cc4)CC2)CC3)no1 (centres undefined)
not listed: [12] | [18]
inactive: all other assays above
